The results in this text go back to PubChem BioAssay.

Molecules are shown by their SMILES. “And” between values parts separate entries of the source, which are not always exact repeats. Equal values may be shown once. The source made the active and inactive calls. Unless noted, how the calls were made is not given here.

A short description of assay [1]: glutamate transport activators, MN-1 cells, MN-1 cell line (AID 1612).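 Further: tested at 1 µM final; 0% = mean of DMSO vehicle wells on each plate; positive means more glutamate uptake than control and negative means less.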 The note with it: MN-1 motor neuron cells, stronger effect = higher value.
The nature of assay [2]: GFP-Q80 aggregate reduction, neuronal-like cells, cell-based, NGF-treated PC12, GFPQ80 (AID 1614).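 Further: lower means fewer inclusions and 0 means no inclusions at all.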 Particulars: PC12 NGF-treated GFP-polyQ80 inclusion reduction.
The nature of assay [3]: 75Q-TubH aggregate inhibition, S. cerevisiae, yeast (AID 1616). The note with it: S. cerevisiae 75Q-TubH polyglutamine aggregation suppression; stronger effect = higher value.
Assay [4] can be described thus: compounds altering viability of human ES cells (AID 493140).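 Further: cells exposed to compounds for four days before counting.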 The note with it: human embryonic stem cell survival screen; stronger effect = higher value.
Assay [5] is described as follows: Wnt pathway potentiators raising nuclear beta-catenin – imaging, WNT3A-conditioned medium, mouse C2C12, NPC library, primary screen (AID 1117326; in the data active means nuclear beta-catenin stimulation mostly above about 4.2%, no sharp cut-off; inactive means mostly below about 10%). The note with it: stronger effect = higher value.
Assay [6] can be described thus: compounds altering circadian rhythm period length – cell-based, LOPAC library, luminescence reporter (AID 2774).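 Further: values are relative to mean of DMSO wells on each plate.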 The note with it: circadian reporter cells, at 7 µM, actives lie on both sides.
Assay [7] in a line: P. berghei load reduction in hepatocytes – cell-based, HepG2, luciferase luminescence, HepG2 viability, primary screen (AID 624349; in the data active means parasite load remaining mostly below about 12%, no sharp cut-off; inactive means mostly above about 10%;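 further: 100% = mean of DMSO negative control wells on the same plate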). The note with it: P. berghei liver stage in HepG2, luciferase luminescence, concentration not given here; parasite load remaining: stronger effect = lower value; viability: measured here: HepG2 viability without parasites.
For assay [8], the system named is Hepatitis C virus NS3 helicase. Put plainly: blockers of NS3h binding to ssDNA – biochemical, fluorescence polarization, LOPAC1280 library, primary screen (AID 687035; in the data active means inhibition above about 37%). The note with it: Purified HCV NS3 helicase, Cy5-dT15 ssDNA binding fluorescence polarization; stronger effect = higher value; concentration not given here. (In general: Polarisation of emitted light reports the rotation of a fluorescent probe.)

Assay [9] in a line: compounds altering Cy5-DNA-NS3h complex signal – biochemical, LOPAC1280, artefact control for HCV NS3 helicase inhibitor project (AID 687037). Particulars: Cy5-DNA-NS3h complex fluorescence interference counterscreen. Background: The purpose of a counterscreen is to sort out artefacts and off-target activity.

Turning to `O=C(O)CCC(=O)c1ccc(-c2ccccc2)cc1`, the glutamate uptake change in [1] turned out to be 6.02%. For the same molecule, in [2], the inclusion score was 2. Further, in [3], the aggregation suppression score was -0.185. In addition, the survival in assay [4] was 32.7 (inactive). Moreover, the nuclear beta-catenin stimulation is 4.2% (inactive) in assay [5] (at 10 µM) and 0.6% in assay [5] (stimulation, at 2 µM).

As for `Nc1c2c(nc3ccccc13)CCCC2O` (stereo not given), the glutamate uptake change in [1] was found to be 6.03%. Besides, in assay [2], the inclusion score is 2. Also, the aggregation suppression score in assay [3] is 0.587. For the same molecule, the period change in assay [6] was 0.15 h (inactive). Further, the parasite load remaining in assay [7] was 125% (inactive) and 39.9% (inactive). For the same molecule, the viability in assay [7] is 110% and 112%. For the same molecule, the inhibition in [8] was -4% (inactive). The fluorescence ratio (interference) in assay [9] was 1 (inactive). Also, the nuclear beta-catenin stimulation in assay [5] (at 10 µM) was -0.8% (inactive); in assay [5] (stimulation, at 2 µM), -0.9%.

For `CCCc1ncc(C[n+]2ccccc2C)c(N)n1`, the glutamate uptake change in [1] came to 5.76%. The inclusion score in assay [2] amounted to 1.5. The aggregation suppression score in assay [3] was 0.986. For the same molecule, in assay [4], the survival was 8.58 (inactive). Further, the nuclear beta-catenin stimulation was -1.3% (inactive) in assay [5] (at 10 µM) and -2% in assay [5] (stimulation, at 2 µM).

For the molecule `Cc1onc(-c2ccccc2Cl)c1C(=O)N[C@@H]1C(=O)N2[C@@H]1SC(C)(C)[C@@H]2C(=O)O`, the glutamate uptake change in assay [1] was -4.39%. In addition, in [2], the inclusion score was determined as 2. In assay [3], this molecule showed an aggregation suppression score of 1.08. Besides, the survival in [4] is 24.6 (inactive). Further, the nuclear beta-catenin stimulation in assay [5] (at 10 µM) was 0.5% (inactive); in [5] (stimulation, at 2 µM), 0.3%.

Turning to `CS(=O)(=O)c1ccc([C@@H](O)[C@@H](CO)NC(=O)C(Cl)Cl)cc1`, the glutamate uptake change in [1] stood at 16.7%. Further, the inclusion score in assay [2] is 2. Also, the aggregation suppression score in assay [3] was 0.726. Further, the survival in assay [4] is 14.4 (inactive). Besides, the nuclear beta-catenin stimulation in assay [5] (at 10 µM) is 2.7% (inactive); in assay [5] (stimulation, at 2 µM), 2.3%.

In the case of `Nc1ccc(S(=O)(=O)Nc2nccs2)cc1`, the glutamate uptake change in assay [1] is 13.7%. Moreover, in assay [2], the inclusion score was 2. In assay [3], this molecule gave an aggregation suppression score of 1.31. The survival in [4] is 23.3 (inactive). Moreover, the nuclear beta-catenin stimulation in [5] (at 10 µM) was 0% (inactive); in [5] (stimulation, at 2 µM), 0%.

`CCCCC1C(=O)N(c2ccccc2)N(c2ccccc2)C1=O`: in assay [1], the glutamate uptake change is -15.3%. The molecule also came in with an inclusion score in [2] of 2. Moreover, the aggregation suppression score in assay [3] is 0.296. Also, the period change in [6] was 0.01 h (inactive). Moreover, in [7], the parasite load remaining is 85.8% (inactive) and 69.9% (inactive) and 33.4% (inactive); the viability is 73% and 101% and 70.5%. Also, in assay [8], the inhibition is -4% (inactive). In addition, the fluorescence ratio (interference) in [9] is 1 (inactive). The nuclear beta-catenin stimulation in assay [5] (at 10 µM) was -2% (inactive). The nuclear beta-catenin stimulation in assay [5] (stimulation, at 2 µM) was -0.9%.

With `CC(C)(Sc1cc(C(C)(C)C)c(O)c(C(C)(C)C)c1)Sc1cc(C(C)(C)C)c(O)c(C(C)(C)C)c1`, the glutamate uptake change in [1] is -0.51%. Besides, the inclusion score in assay [2] turned out to be 2. In assay [3], this molecule yielded an aggregation suppression score of 0.634. In addition, the survival in [4] was 7.33 (inactive). The nuclear beta-catenin stimulation is 4.3% (inactive) in assay [5] (at 10 µM) and 6% in [5] (stimulation, at 2 µM).

`O=C(COc1ccc(Cl)cc1)N1CCN(Cc2ccc3c(c2)OCO3)CC1`: in assay [1], the glutamate uptake change is 0.58%. Moreover, the inclusion score in assay [2] came out at 2.5. Also, in assay [3], the aggregation suppression score was 1.39. Moreover, the survival in assay [4] is 7.17 (inactive). Besides, in assay [7], the parasite load remaining is 33.6% (inactive) and 155% (inactive) and 109% (inactive); the viability was 49.1% and 91.8% and 89.5%. Also, in [5] (at 10 µM), the nuclear beta-catenin stimulation is 1% (inactive). For the same molecule, in assay [5] (stimulation, at 2 µM), the nuclear beta-catenin stimulation is -0.3%.

As for `CCn1cc(C(=O)O)c(=O)c2cnc(N3CCCC3)nc21`, the glutamate uptake change in assay [1] is -9.95%. The molecule further displayed an inclusion score in assay [2] of 2. Besides, in assay [3], the aggregation suppression score was found to be 1.27. Also, the survival in assay [4] was 4.5 (inactive). For the same molecule, in [7], the parasite load remaining was 91.2% (inactive) and 141% (inactive); the viability is 104% and 72%. In [5] (at 10 µM), the nuclear beta-catenin stimulation is -0.4% (inactive). Moreover, the nuclear beta-catenin stimulation in assay [5] (stimulation, at 2 µM) is 1.2%.

`Cc1nnc(NS(=O)(=O)c2ccc(N)cc2)s1`: the glutamate uptake change in [1] was 17.5%. In assay [2], the inclusion score was determined as 2. Moreover, the aggregation suppression score in assay [3] was found to be 1.24. The survival in assay [4] is 5.75 (inactive). Besides, the parasite load remaining in [7] was 77.8% (inactive) and 214% (inactive) and 50.9% (inactive). Besides, the viability in assay [7] was 95.4% and 74.4% and 104%. In addition, the nuclear beta-catenin stimulation in [5] (at 10 µM) was -0.1% (inactive); in assay [5] (stimulation, at 2 µM), 1.2%.

What is called viability is a read-out of living cells in per cent, often relative to untreated cells. What is called inhibition is the relative decrease from the control value, in per cent.
